Sampled rows, rich in hits. Any-hit rate of the full collection: about 4.1%.
Sm TGR block: qHTS Assay for the Inhibitors of Schistosoma Mansoni Peroxiredoxins | hit rate 3% among 360,000 | purified TGR, DTNB reduction, TNB absorbance 405 nm | Potency, µM (doses to about 114 µM), without a hit: at the top dose activity change, negative = inhibition, actives largely listed as inhibitors | Schistosoma mansoni thioredoxin glutathione reductase (TGR), Q962Y6; further: nearly all actives have a fitted effect of over 60% in size
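First, TGR (20 nM dispensed) and NADPH were mixed with compound. Second, a 15 min room-temperature incubation followed. Third, further NADPH and then DTNB were added to start the reaction. Finally, TNB absorbance was monitored kinetically.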
AmpC detergent: qHTS Inhibitors of AmpC Beta-Lactamase (assay with detergent) | hit rate 0.041% among 370,000 | Potency, µM (highest dose often 114 µM), without a hit: top-dose activity change, negative = inhibition, usual class: inhibitors | AmpC hydrolysis of nitrocefin, absorbance 480 nm, 0.01% Triton;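 further: 0% = no-compound wells and -100% = no-enzyme wells; nearly all actives have a fitted effect of over 25% in size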
Target sequence (P00811 whole entry, looked up): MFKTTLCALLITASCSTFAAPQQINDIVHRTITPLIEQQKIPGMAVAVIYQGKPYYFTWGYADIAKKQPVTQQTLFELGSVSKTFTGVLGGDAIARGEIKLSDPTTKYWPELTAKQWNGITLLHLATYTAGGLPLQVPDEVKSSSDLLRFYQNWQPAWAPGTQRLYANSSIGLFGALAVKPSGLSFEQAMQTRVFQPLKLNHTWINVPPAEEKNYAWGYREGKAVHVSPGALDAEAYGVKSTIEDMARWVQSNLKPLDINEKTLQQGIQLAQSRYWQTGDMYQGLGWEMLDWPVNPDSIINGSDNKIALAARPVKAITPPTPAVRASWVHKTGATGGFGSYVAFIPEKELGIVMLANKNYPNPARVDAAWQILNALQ
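AmpC (5.3 nM in the dispensed reagent) in 20 mM phosphate pH 7.0 with 0.01% (detergent screen) or 0.0001% Triton X-100 was preincubated with compounds for 15 min at room temperature. Nitrocefin was then added from an 800 uM solution, and hydrolysis was followed at 480 nm.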
AmpC no deterg: qHTS Inhibitors of AmpC Beta-Lactamase (assay without detergent); P00811; AmpC nitrocefin hydrolysis, absorbance 480 nm, 0.0001% Triton; Potency, µM (top dose mostly 57.1 µM), for inactives: top-dose activity change, negative = inhibition, usual class: inhibitors; hit rate 0.52% among 330,000;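 further: plate controls were no compound for no effect and no enzyme for full effect; nearly all actives have a fitted effect of over 20% in size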
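20 mM phosphate pH 7.0 + 0.01% (detergent screen) or 0.0001% Triton X-100; 5.3 nM AmpC reagent; cpd preinc 15 min RT; nitrocefin (800 uM stock) to start; A480 q20 s × 4 min; Activity was normalised to no-enzyme and no-compound control wells.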
FMDV antiviral: High Throughput Screening for Foot and Mouth Disease Virus Antivirals. FMDV antiviral cell-based qHTS. Potency, µM (highest dose often 57.9 µM), inactives show top-dose activity change, negative = inhibition, hits mostly inhibitors. hit rate 1.2% among 410,000; calls by dose curve; tested in HEK293T cells; further: read-out not given here; nearly all actives have a fitted effect of over 45% in size
AMA1-RON2 inh: qHTS for Inhibitors of AMA1-RON; Towards Development of Antimalarial Drug Lead: Primary Screen; Plasmodium falciparum AMA1 (3D7) - RON2 peptide interaction; AlphaScreen AMA1-biotinylated RON2 peptide binding; Potency, µM (highest dose often 58.2 µM), without a hit: at the highest dose activity change, negative = inhibition, usual class: inhibitors; hit rate 0.2% among 360,000;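 further: 0% = vehicle wells and -100% = peptide control; nearly all actives have a fitted effect of over 45% in size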
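AMA1 (3D7) with his tag at 25 nM final met compounds first, then biotinylated RON2 peptide at 25 nM; detection used donor plus acceptor beads, 10 µg/mL apiece, read by AlphaScreen after 30 min at room temperature.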
Starred values were filed as active, the others as inactive; ? = inconclusive; . = no result given; [ ] = another dose, or the depositor's remark. Unless noted, the call rests on the fitted dose curve; in most records, active means well fitted curve in the direction sought with a large enough effect; inconclusive means small, poorly fitted or top-dose-only effect, or another doubt; inactive means no such curve, though single readings can be large; an effect the other way counts as inactive or inconclusive. Unless noted, on the % scale 0 is the no-effect control and ±100 the full control effect; potency means the concentration at half of the fitted maximal effect.

SMILES	Sm TGR block	AmpC detergent	AmpC no deterg	FMDV antiviral	AMA1-RON2 inh
COc1ccc(C2=NS(=O)(=O)N(C)C(C(=O)N3CCc4ccccc4C3)=C2)cc1OC	-12%	?	112%	28µM*	-5%
CC(=O)c1cccc(NC(=S)NCc2ccco2)c1	?	0%	-40%	49%	-2%
CCN(CC)c1ccc(-c2nc(-c3ccncc3)no2)cc1[N+](=O)[O-]	-4%	26%	.	14%	.
CCS(=O)(=O)Nc1cc(C(=O)N[C@H]2CCCCNC2=O)c2c(c1)nc(-c1ccccc1)n2C	.	.	.	-18%	.
CCCCN(CC)Cc1c(O)ccc2c(-c3ccccc3)cc(=O)oc12	50µM*	0%	27%	-19%	-10%
Cc1cccc(C)c1OCC(O)CN1CCC(CN2C(=O)c3cccc4cccc(c34)C2=O)CC1 (stereo not drawn)	?	5%	-3%	22µM*	-23%
CNc1sc(C(=O)c2ccccc2F)c(N)c1-c1nc2ccccc2s1	25µM*	-6%	-20%	11%	17%
COC(=O)c1ccc(N2CCC(c3cc(-c4ccc(OC)cc4)n[nH]3)CC2)c([N+](=O)[O-])c1	18%	?	-13%	?	?
Cc1ccc(-n2ncc(C(=O)NCc3ccco3)c2C2CCN(C(=O)OC(C)(C)C)CC2)cc1	0%	4%	.	5%	.
COc1ccccc1N(CC(=O)NCCSCc1ccccc1)S(=O)(=O)c1ccc(C)cc1	11%	-10%	-6%	35µM*	-17%
CCOc1ccccc1NC(=O)C(Cc1ccccc1)NS(=O)(=O)c1ccc(Br)s1 (stereo not drawn)	3%	-11%	.	23%	.
C=Cc1ccc(Cn2c(=O)n(-c3cccc(C)c3)c(=O)c3c2c2cc(C)ccc2n3C)cc1	-8%	?	.	-13%	.
COc1cccc(-n2ccn(CC(=O)Nc3ccccc3F)c(=O)c2=O)c1	1%	17%	.	?	.
CCN1/C(=C/c2ccc3cccc(C)c3[n+]2CC)Sc2ccccc21	26%	?	-3%	7.9µM*	-2%
CC(C)Cc1ccc(C(C)/C=C2/CCC(CN3CCCCC3)C2=O)cc1 (stereo not drawn)	.	.	.	40µM*	-6%
CN(C)S(=O)(=O)c1cccc(NC(=S)N/N=C/c2ccco2)c1	40µM*	-11%	-33%	9%	94%
Cc1noc(/C=C/c2cccs2)c1S(=O)(=O)N1CCC(C(=O)Nc2ccc(F)c(Cl)c2)CC1	6%	4%	.	?	.
CC(C)OCc1cc(CN2CCN(c3ccccc3)CC2)c(O)c2ncccc12	?	19%	.	?	.
Cc1ccc(S(=O)(=O)Cc2ccc(C(=O)N3CCN(c4ccc(F)cc4)CC3)o2)cc1	0%	-2%	34%	-2%	-3%
COc1ccc(N(CC(=O)NCCSCc2ccco2)S(=O)(=O)c2ccccc2)cc1OC	-7%	-6%	10%	-3%	-20%
CCn1c(SCc2c(Cl)cccc2Cl)nnc1-c1nn(-c2ccccc2)ccc1=O	100µM*	-8%	93%	13%	-6%
CNC(=O)C1CCN(C(=O)N2CC(C)Oc3ccc(Cl)cc32)CC1 (stereo not drawn)	-3%	13%	.	-2%	.
CC(C)Oc1ccc(C(=O)CCN2CCCCC2)cc1	0.4µM*	1%	-14%	2%	-3%
CCOc1ccccc1CNCc1c(C(=O)O)n(Cc2ccc(F)cc2)c2cc(C)ccc12	-5%	-8%	.	-10%	.
Cc1ccc(-c2ccc(C(=O)NCc3ccccc3)o2)c2ccccc12	40µM*	?	-37%	-1%	-20%
O=C(CNC(=O)c1ccco1)OCc1cccc(Cl)c1	45µM*	?	-13%	-10%	16%
Cc1ccc(Nc2cc(C(=O)NCc3cccs3)c3ccccc3n2)c(C)c1	13%	6%	.	-3%	.

Assay outcomes as filed in PubChem.
